PubChem BioAssay (NCATS)
Several values for one entry are separate records, joined by “and”; a condition that tells them apart may be missing. Equal entries are not always repeated. Inconclusive results are not listed. A number with no mark means an inactive call. Activity calls are given as the source filed them. The call rests on the fitted dose curve; in most records, active means well fitted curve in the direction sought with a large enough effect; inconclusive means small, poorly fitted or top-dose-only effect, or another doubt; inactive means no such curve, though single readings can be large or run the other way.

Test: qHTS Assay for Identifying Gametocytocidal Compounds (AID 743244);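 on max response: actives lower the fluorescent signal which means gametocytes are killed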
Settings: P. falciparum 3D7 stage III-V gametocytes, alamarBlue, 72 h; max response: stronger effect = lower value
Text: Malaria cases and deaths have dropped 50% in 29 countries since 2000 due to the combined effects of long-lasting insecticidal bednets, indoor residual spraying, and artemisinin-based combination therapies (ACTs). This success has raised hopes for malaria eradication and consequently stimulated interest in developing new reagents that block gametocyte transmission such as novel and safe gametocytocidal drugs. However, previous drug development efforts have focused primarily on the asexual parasites that cause symptoms, but not malaria transmission. Consequently, patients can remain infectious for weeks after the clearance of asexual parasites and clinical symptoms. To be transmitted from person to person via a mosquito, the parasites must switch from asexual to sexual development and produce male and female gametocytes. Malaria gametocytes consist of five stages (I, II, III, IV and V). The late stage gametocytes (III, IV and V) are difficult to be cultured in vitro and the long lifespan of mature gametocytes allows them being transmitted from host to mosquitoes unless they are completely eliminated by gametocytocidal agents. To identify gametocytocidal compounds which are capable of killing late stage P. falciparum gametocytes, a high throughput gametocyte viability assay was employed. This assay uses oxidoreduction indicator, alamarBlue, as a general measure of metabolic activity of gametocytes. Within live cells, the nonfluorescent resazurin is reduced to resorufin, a bright red fluorescence dye. Fluorescence decreases upon treatment of gametocytocidal compounds. P. falciparum gametocyte (3D7 strain) was used in this study.
The 1536-well gametocycidal viability assay was based on the previous method of Tanaka et al. Stage III-V gametocytes were tested against three compound libraries, including 4265 compounds from NCGC pharmaceutical collection, 400 from Malaria Box library, and 550 from an internal collection of kinase inhibitors. Briefly, 2.5 ul/well incomplete medium was dispensed into each well of 1,536-well plates using the Multidrop Combi followed by 23 nl compound transferring using the NX-TR Pintool (WAKO Scientific Solutions, San Diego, CA). Then, 2.5 ul/well of gametocytes was dispensed with a seeding density of 20,000 cells/well using the Multidrop Combi. The assay plates were incubated for 72 h at 37C with 5% CO2. After addition of 5 ul/well of 2X AlamarBlue dye (Life Technologies, cat. no. DAL1100), the plates were incubated for 24 h at 37C with 5% CO2 and then were read in a fluorescence detection mode (Ex = 525 nm, Em = 598 nm) on a ViewLux plate reader (PerkinElmer).
On the % scale 0 is the no-effect control and ±100 the full control effect; potency means the concentration at half of the fitted maximal effect.

Compound	max response	Potency
O=c1[nH]c(=O)n([C@H]2C[C@H](O)[C@@H](CO)O2)cc1F	4.58%	
CCc1cc(Cl)c(OC)c(C(=O)NC[C@@H]2CCCN2CC)c1O	-8.19% and -10.7% and 19.5%	
Nc1nc(N)c(-c2ccccc2)s1	-3.45%	
CCCCCCCCCCCCCCCC(=O)O	2.07%	
CCNC(=O)/C=C/c1cccc(Br)c1	3.79%	
CN(C)CCN1C(=O)c2ccccc2N(C)c2ccccc21	-0.0527%	
CCc1nn(CCCN2CCN(c3cccc(Cl)c3)CC2)c(=O)n1CCOc1ccccc1	-8.53% and -14%	
CCCCCCCC/C=C\CCCCCCCCN	-6.53%	
CCO[C@@H]1O[C@H](C(COCc2ccccc2)OCc2ccccc2)[C@H](OCc2ccccc2)[C@H]1O (stereo not given in full)	-9.56%	
CCN[C@@H]1C[C@H](N)[C@@H](OC2OC(CN)=CCC2N)[C@H](O)[C@H]1O[C@H]1OC[C@](C)(O)[C@H](NC)[C@H]1O (stereo not given in full)	13.5%	
C[C@]12CCC(=O)C=C1C=C[C@@H]1[C@@H]2CC[C@@]2(C)[C@H]1CC[C@@]21CCC(=O)O1	1.8%	
NC(=S)N/N=C/c1cccnc1	-11.6%	
CC(=O)OCC1=C(C(=O)O)N2C(=O)[C@@H](NC(=O)CSc3ccncc3)[C@H]2SC1	-9.74%	
CN(Cc1ccc(C(C)(C)C)cc1)Cc1cccc2ccccc12	18.1% and -10.3%	
CCN(CC)CCOc1ccccc1C(=O)CCc1ccccc1	-3.28%	
Cc1ccc(S(=O)(=O)NC(=O)NC2CCCC2)cc1	3.98%	
CO[C@H]1C=CO[C@@]2(C)Oc3c(C)c(O)c4c(O)c(c(/C=N/N5CCN(C)CC5)c(O)c4c3C2=O)NC(=O)/C(C)=C\C=C[C@H](C)[C@H](O)[C@@H](C)[C@@H](O)[C@@H](C)[C@H](OC(C)=O)[C@@H]1C		15.8 µM (active)
C=C1c2cccc(O)c2C(O)=C2C(=O)[C@]3(O)C(O)=C(C(N)=O)C(=O)[C@@H](N(C)C)[C@@H]3[C@@H](O)[C@H]12	-4.37%	
CC(=O)NO	6.13%	
O=C(O)CCc1nc2ccccc2[nH]1	8.17%	

Compound	max response	Potency
C=CCN1CCc2nc(N)sc2CC1	14.4%	
O=C1[C@H](CC[C@H](O)c2ccc(F)cc2)[C@@H](c2ccc(O)cc2)N1c1ccc(F)cc1	4.75%	
CC(=O)O[C@H]1C[C@@H]2CC[C@@H]3[C@H](CC[C@@]4(C)[C@H]3C[C@H]([N+]3(C)CCCCC3)[C@@H]4OC(C)=O)[C@@]2(C)C[C@@H]1N1CCCCC1	-2.39%	
CC(C(=O)O)c1cccc(Oc2ccccc2)c1 (stereo not given)	17.6%	
Cc1ncc(CO)c(C=O)c1O	-3.85%	
CCC(CC)(CC(=O)Nc1cccc(/C=C/c2nc(C3CCC3)cs2)c1)C(=O)O	48.4%	
COc1ccc(C(Cl)=C(c2ccc(OC)cc2)c2ccc(OC)cc2)cc1	5.06%	
COc1ccc2c(c1)c1c3n2CCN(C)C3=NCC1	18.4%	
N=C(N)N1CCc2ccccc2C1	4.79%	
COc1ccc(CCN(C)CCCN2CCc3cc(OC)c(OC)cc3CC2=O)cc1OC	-9.4%	
CC[C@]12CCCN3CCc4c(n(c5ccccc45)C(=O)C1)[C@@H]32	3.35%	
O=S(=O)(O)c1ccc(O)cc1	19.1%	
NCCNC(=O)c1ccc(Cl)cn1	-2.71%	
Cc1ccc(-c2ncc(Cl)cc2-c2ccc(S(C)(=O)=O)cc2)cn1	12.8%	
CC(C)Nc1cccnc1N1CCN(C(=O)c2cc3cc(NS(C)(=O)=O)ccc3[nH]2)CC1	-8.7%	
C#C[C@]1(O)CC[C@H]2[C@@H]3CCC4=Cc5oncc5C[C@]4(C)[C@H]3CC[C@@]21C	-4.72%	
CCCCC(CC)COC(=O)/C=C/c1ccc(OC)cc1 (stereo not given)	11.8%	
O=C(N/N=C/c1ccc([N+](=O)[O-])o1)c1ccc(O)cc1		1.12 µM (active)
Cc1cc(-c2ccccc2)nnc1NCCN1CCOCC1	-0.774% and -9.14%	
CC(C)=CCOc1ccc(/C=C/C(=O)c2ccc(OCC=C(C)C)cc2OCC(=O)O)cc1	2.6%	
